A selection: hits, their analogues and other compounds. The true share with any hit is near 10%.
KinaseGlo FLuc = Counterscreen for Luciferase (Kinase-Glo TM) Inhibition; Kinase-Glo luciferase, ATP luminescence, 8 min; Luciferin 4-monooxygenase (Photuris pensylvanica), Q27757; Potency, µM (top dose mostly 38.3 µM), for the others: at the highest dose activity change, negative = inhibition, usual class: inhibitors; AID 1379, 2008; 200,000 tested, 0.28% active; active = well fitted inhibition curve with a large enough effect; inconclusive = small, poorly fitted or top-dose-only effect; also: potency is read from the fitted curve at half-maximal effect; nearly all actives have a fitted effect of over 60% in size
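Compound is pinned into ATP-containing buffer (10 uM ATP, imidazole pH 7.2, 7 mM MgCl2). Kinase-Glo luciferase reagent is then added. Light output is recorded following an 8-min room-temperature incubation.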
HPGD block = qHTS Assay for Inhibitors of HPGD (15-Hydroxyprostaglandin Dehydrogenase); 15-hydroxyprostaglandin dehydrogenase [NAD(+)] (Homo sapiens), P15428; purified HPGD, NADH fluorescence kinetic, PGE2 substrate; Potency, µM, for inactives: at the top dose activity change, negative = inhibition, most hits filed as inhibitors; 150,000 tested, 4.3% active; AID 894, 2007; also: potency is read from the fitted curve at half-maximal effect
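20 nM HPGD preincubated 15 min at room temperature with compound in 50 mM Tris-HCl pH 8, 0.01% Tween 20. Started with 1 mM NAD+ and 30 uM prostaglandin E2; NADH fluorescence (360/450 nm) read 5 times over 30-s intervals, last minus first.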
LMNA splice mod = qHTS Assay for Modulators of Lamin A Splicing | Potency, µM (highest dose often 46.1 µM), for the others: at the top dose ratio change, negative = inhibition, most hits filed as inhibitors | 200,000 tested, 0.01% active | AID 1487, 2009 | HeLa LMNA splicing GFP/RFP minigene ratio, 48 h; active = well fitted inhibition curve with a large enough effect in the signal ratio, with a control signal flat, not every such curve was filed as active; inconclusive = small, poorly fitted or top-dose-only effect, or effect the other way, or a change in a side signal; the % refers to the signal ratio; also: potency is read from the fitted curve at half-maximal effect
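S3 HeLa cells stably expressing lamin A-EGFP splicing minigene plus DsRed2, 600 cells/well, 48 h compound exposure at 37C. Laser-scanning cytometry; analysed as GFP (500-530 nm)/RFP (575-640 nm) total intensity ratio; 0.5% DMSO vehicle.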
ALDH1A1 block = qHTS Assay for Inhibitors of Aldehyde Dehydrogenase 1 (ALDH1A1) | 220,000 tested, 7.3% active | Purified ALDH1A1, NADH fluorescence, propionaldehyde substrate | AID 1030, 2008 | Potency, µM (top dose mostly 75.3 µM), inactives show at the highest dose activity, negative = inhibition, usual class: inhibitors;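 also: potency is read from the fitted curve at half-maximal effect; plate controls were no enzyme wells and a reference inhibitor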
Target sequence (P00352 whole entry, looked up): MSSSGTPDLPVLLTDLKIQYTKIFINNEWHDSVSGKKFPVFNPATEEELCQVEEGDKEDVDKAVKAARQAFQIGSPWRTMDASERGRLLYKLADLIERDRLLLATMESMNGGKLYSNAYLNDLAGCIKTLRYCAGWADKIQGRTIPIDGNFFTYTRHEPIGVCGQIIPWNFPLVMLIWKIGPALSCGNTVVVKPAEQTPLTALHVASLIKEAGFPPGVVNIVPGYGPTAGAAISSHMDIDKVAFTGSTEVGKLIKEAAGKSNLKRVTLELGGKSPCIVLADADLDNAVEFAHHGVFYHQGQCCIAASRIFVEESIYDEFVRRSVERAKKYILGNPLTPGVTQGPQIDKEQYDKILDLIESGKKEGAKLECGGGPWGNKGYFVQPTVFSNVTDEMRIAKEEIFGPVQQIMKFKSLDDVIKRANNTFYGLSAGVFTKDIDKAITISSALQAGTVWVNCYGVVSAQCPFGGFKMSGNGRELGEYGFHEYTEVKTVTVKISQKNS
PNC assembly inh = High Content Assay for Compounds that inhibit the Assembly of the Perinucleolar Compartment. PC3M PTB-GFP, PNC prevalence imaging, 16 h; stronger effect = lower value. activity change (PNC), negative = inhibition, % at 10 µM. 140,000 tested, 3.1% active;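 active = readout at or below -70, meaning at least 70% loss of cells showing the perinucleolar compartment, a nuclear body marking cancer cells; inconclusive = readout between -30 and a set limit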;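 also: plate controls were DMSO wells for no effect and camptothecin positive control wells for full effect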
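Read-out is percentage of cells bearing a perinucleolar compartment, from automated 20x imaging of fixed, Hoechst-stained PC3M PTB-GFP cells. Cells were seeded 4 h, then exposed 16 h to compound (23 nl of library stock) in duplicate plates.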
Active calls of the source: *; u = inconclusive; x = not tested or not shown; [ ] = another dose, or the depositor's remark. Unless noted, calls follow the shape of the dose curve; as a rule, active = well fitted inhibition curve with a large enough effect (not every such curve was filed as active); inconclusive = small, poorly fitted or top-dose-only effect, or another doubt; inactive = no such curve, though single readings can be large or run the other way. Unless noted, % is scaled to controls: 0 for no effect and ±100 for the full control effect.

SMILES	KinaseGlo FLuc	HPGD block	LMNA splice mod	ALDH1A1 block	PNC assembly inh
Cn1c(=O)c2ncn(CC(=O)NC3CCCCCC3)c2n(C)c1=O	6%	-10%	u	-11%	u
CCOC(=O)c1c(CC(C)C)csc1NC(=O)CCl	15%	-8%	2%	8.9µM*	24
c1csc(-c2cn3ccc4ccccc4c3n2)c1	-10%	x	x	5µM*	x
CN(C)c1ccc(C(=S)N2CCN(c3ccc([N+](=O)[O-])cc3)CC2)cc1	x	x	x	1µM*	x
CC(=O)c1ccc2c(c1)C1C=CCC1C(c1ccc(S(=O)(=O)N3CCOCC3)cc1)N2 (centres undefined)	-7%	-9%	u	25µM*	70
COc1ccc(C(=O)Nc2sc3c(c2C#N)CCN(C(C)=O)C3)cc1	0%	x	1%[9.22 µM]	u	x
NC1=CC(=O)c2cccc3cccc1c23	-6%	-14%	15%	1µM*	104
CCCCCn1c(=O)[nH]c2cc(C(=O)NCc3ccccn3)ccc2c1=O	-4%	x	-12%[46 µM]	13µM*	x
O=C(O)/C(=C\c1ccccc1Cl)c1ccc(S(=O)(=O)N2CCCCC2)s1	x	x	-24%	u	-23
CCC(CC)C(=O)Nc1cccc(-c2nc3ncccn3c2C)c1	x	x	8%[46 µM]	x	x
Cc1noc(C)c1COc1cccc(C(=O)NC(C)(C)C)c1	-1%	x	-11%[46 µM]	17%	x
O=C(c1ccccc1)c1ccc(N2CCOCC2)c(F)c1	-4%	25µM*	2%	-2%	u
O=C(CSc1nnnn1C1CCCCC1)Nc1ccccc1N1CCOCC1	2%	x	x	28µM*	x
CCOc1ccc(C(=O)NC(=S)Nc2ccccc2N2CCOCC2)cc1Br	-2%	-13%	u	4µM*	-24
COc1ccc2nc(NC(=O)CSC3=NCCS3)sc2c1	-3%	-12%	u	-7%	u
CCc1cccc(N2C(=O)CS(=O)(=O)C23C(=O)N(Cc2ccccc2)c2ccc(C)cc23)c1 (centres undefined)	x	x	6%[46 µM]	x	x
Cc1c(C(Nc2ccccn2)c2ccccc2)c(=O)n(-c2ccccc2)n1C (centres undefined)	2%	-11%	-5%	11%	-100*
CCNC(=O)Cn1c(-c2cccs2)cc2ccccc21	x	x	-7%[46 µM]	x	x
CCOC(=O)c1ccc(NC(=O)C(=O)NCc2ccncc2)cc1	9%	-28%	-3%	u	u
CN1CCN(c2ncc3nc(CCc4ccccc4)c(=O)n(C)c3n2)CC1	x	x	-10%	u	x
O=S(=O)(NCCc1ccccc1)c1ccc(N2CCCCS2(=O)=O)cc1	x	x	0%[46 µM]	x	x
Cn1cnnc1SCC(=O)Nc1ccc2nc(SCc3ccccc3Cl)sc2c1	-3%	-19%	-12%	25µM*	14
COc1ccc(C(=O)NC(=S)NCc2ccccc2)cc1OC	-1%	x	u	u	x
CCC(=O)N1CCN(c2ccc(NC(=O)c3ccc(Br)o3)cc2)CC1	-2%	-5%	-4%	-1%	-94*
CC(C)CSc1nc2c(c(=O)[nH]c(=O)n2C)n1CCc1ccccc1	-9%	-11%	29%	-13%	11
SMILES	KinaseGlo FLuc	HPGD block	LMNA splice mod	ALDH1A1 block	PNC assembly inh
CC(=O)c1cc2c(cc1O)OC(C)(C)C=C2	-5%	25µM*	x	u	x
Cc1nn(-c2ccc(N3CCOCC3)nn2)c(C)c1CCC(=O)Nc1ccc(F)cc1F	x	x	-1%[46 µM]	x	x
CCN(CC)S(=O)(=O)c1ccc(N2CCOCC2)c(NC(=O)CNCCc2ccccc2)c1	x	x	x	11µM*	x
O=C(c1ccc([N+](=O)[O-])cc1)N(Cc1ccco1)c1ccccn1	x	x	8%[46 µM]	x	x
CC(=O)c1ccc(N2C(=O)N(Cc3cc(C)ccc3C)c3ccccc3S2(=O)=O)cc1	x	x	21%[46 µM]	x	x
CCOC(=O)c1cnc(-n2nc(C)cc2C)nc1Nc1ccc(N(C)C)cc1	-1%	-19%	u	20µM*	216
Cn1c2ccccc2c2ncn(CCN3CCOCC3)c(=O)c21	x	x	5%	u	-87*
COc1ccc(Oc2ncc3ncc(=O)n(C[C@H]4CCCO4)c3n2)cc1	-3%	-16%	x	14µM*	x
O=C(O)CC[P+](c1ccccc1)(c1ccccc1)c1ccccc1	-5%[7.66 µM]	-5%	x	20%[13.5 µM]	x
c1ccc(C(CCN2CC3CCC(CC3)C2)c2ccccc2)cc1	2%[7.66 µM]	-6%	x	1%[13.5 µM]	x
CC(C)[C@H](Nc1ccc(S(=O)(=O)N2CCOCC2)cc1[N+](=O)[O-])C(=O)OCC(N)=O	0%	-2%	2%	18µM*	3
COc1cc(C)nc2nc(SCc3ccccc3)nn12	-6%	-21%	-3%	14µM*	16
CC1CCCC(C)N1C(=O)c1cc(F)c(F)cc1Cl (centres undefined)	1%	-9%	16%	-2%	15
Cn1c(=O)c(-c2cccc(F)c2)nc2cncnc21	x	x	-1%	u	x
COc1ccc2c(c1)c1nnc(SCC(=O)N3C(C)CCCC3C)nc1n2C (centres undefined)	5%	11µM*	-21%	u	55
COc1cc(OC)c(C2CC(=O)N3CN(c4ccc(C)cc4)CSC3=C2C#N)cc1OC (centres undefined)	1%	7.1µM*	2%	7.9µM*	6
O=C(Nc1cc(S(=O)(=O)Nc2ccc(Cl)cc2)ccc1O)c1ccc(S(=O)(=O)N2CCCCCC2)cc1	-2%	x	x	3.2µM*	x
Nc1nc2ccc([N+](=O)[O-])cc2s1	x	-14%	x	u	x
CC(C)NC(=O)N1CC2(CCN(C(=O)c3ccncc3)CC2)C1	-3%	-10%	x	10%	x
O=S(=O)(c1ccc(S(=O)(=O)N2CCOCC2)cc1)N1CCCC1	-1%	x	u	12%	x
CC(=O)Nc1ccc(NC(=O)COC(=O)c2c(C)nn(-c3ccccc3)c2C)cc1	5%	-6%	u	22µM*	-83*
CCN(C(=O)CSc1nc2ccccc2n1Cc1ccc(C(=O)OC)cc1)c1ccccc1	x	x	-11%[46 µM]	x	x
COC(=O)c1ccc(CNCC(=O)Nc2ccc(C(=O)OC)cc2)cc1	0%	28µM*	u	-5%	17
